Here are results for 27 molecules from PubChem BioAssay AID485314 (National Center for Advancing Translational Sciences (NCATS), 2010).

SMILES strings stand for the structures. Hit rate of the full screen: of about 340,000 compounds, about 4,500 (1.3%) were called active. About 5% were inconclusive and are not listed. The list comes from a sample in which actives are over-represented; it also holds similar structures and randomly drawn compounds. A number with no mark means an inactive call. The call rests on the fitted dose curve; in most records, active means well fitted inhibition curve with a large enough effect; inconclusive means small, poorly fitted or top-dose-only effect, or another doubt; inactive means no such curve, though single readings can be large or run the other way.
On the % scale 0 is the no-effect control and ±100 the full control effect; potency means the concentration at half of the fitted maximal effect.

The target of this experiment is DNA polymerase beta (Homo sapiens) (UniProt P06746). As to the kind of experiment: qHTS Assay for Inhibitors of DNA Polymerase Beta. Particulars: Pol beta primer extension/strand displacement, fluorescence kinetic; series mostly up to 114 µM; activity change, negative = inhibition: at the top concentration. An outline of the steps: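 Pol beta (10 nM) was preincubated with compound for 15 min at room temperature. The reaction was then started with 50 nM substrate and read immediately and after a further 10 min at room temperature.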
(In qHTS, concentration-response curves come from the screen itself.)
For the molecule `O=C1/C(=C\c2ccccc2Cl)SC(=S)N1CCC(=O)N1CCCc2ccccc21`, the “activity change, negative = inhibition” value was 5.83%.
As for `Cc1ccccc1NC(=O)CN1C(=O)N/C(=C\c2cccn2-c2cccc(C(=O)O)c2)C1=O`, the Potency was 2.24 µM (active).
For `Fc1ccccc1Oc1ncnc2c1oc1ccccc12`, the “activity change, negative = inhibition” value was 10.3%.
Still for that read-out and setting: to `CCOC(=O)CCCNC(=O)COC(=O)/C=C/c1ccc2c(c1)OCO2` belongs 3.45%; to `CCOc1cc(-c2nnc(SCC(=O)NC3CCCCC3)nc2-c2ccc(OC)c(OCC)c2)ccc1OC`, 2.16%; to `COc1ccccc1-c1ccnc2[nH]n(-c3ccccc3)c(=O)c12`, -9.8%.
As for `N#Cc1ccsc1NC(=O)CN1CCCCC1`, the “activity change, negative = inhibition” value is 15.9%.
With `CC(C)c1ccc(NC(=O)Cn2nnc(C(=O)NCCc3ccccc3)c2N)cc1`, the Potency was 7.94 µM (active).
With `O=C(CC(c1cccs1)N1Cc2ccccc2C1=O)Nc1ccc(F)c(F)c1` (configuration not stated), the “activity change, negative = inhibition” value is -15.9%.
The same measure, in the same setting: under `COc1ccc(CCNc2nc3c(-c4cccc(F)c4)nnn3c3ccccc23)cc1OC` stands 40.6%.
With `COc1ccccc1C(=O)N/C(=C/c1ccco1)C(=O)Nc1ccc(C(=O)O)cc1`, the Potency is 50.1 µM (active).
For `O=C(N/N=C/c1ccc(OC(=O)c2ccccc2Cl)cc1)c1ccc(O)cc1`, the “activity change, negative = inhibition” value was 17.4%.
On the same count and under the same terms, under `Cc1cccc(NC(=O)c2ccc(F)c(S(=O)(=O)N(C)C3CCCCC3)c2)c1` stands 1.39%; under `Oc1ccc(-c2nc3ccc(Cl)cn3c2Nc2ccc3c(c2)OCO3)cc1`, -2.41%.
Consider `CCOC(=O)c1c(NC(=S)NC(=O)/C=C/c2cccs2)sc(C)c1C`, for which the “activity change, negative = inhibition” value is 1.96% [at 57.1 µM].
As for `COC(=O)CCCC1=CC2=CC(=O)C(C)(OC(=O)c3cccs3)C(=O)C2=CN1CC(C)C` (configuration not stated), the “activity change, negative = inhibition” value was 23.9%.
For the molecule `Cc1nn(Cc2ccccc2)c(C)c1C(=O)NCCN1C(=O)S/C(=C\c2ccc(F)cc2)C1=O`, the “activity change, negative = inhibition” value was 5.67%.
Turning to `Cc1ccc(OCC(=O)Nc2ccc(-c3nnc(-c4ccco4)o3)cc2)cc1`, the Potency was 14.1 µM (active).
As to `Cc1c(C(=O)Nc2cccc(Cl)c2)oc2ccc(S(=O)(=O)N3CCOCC3)cc12`, the “activity change, negative = inhibition” value is 1.9%.
On the same count and under the same terms, under `COc1ccc(N(Cc2cc3ccc(C)cc3[nH]c2=O)S(=O)(=O)c2ccccc2)cc1` stands 6.72%.
Same read-out and setting: under `O=c1c(NCc2cccs2)nccn1-c1ccccc1` stands -23.5%; under `O=S(=O)(NCC(c1ccccc1)N1CCc2ccccc21)c1ccccc1` (configuration not stated), 24.4%.
The same measure, in the same setting: under `COc1ccc(NC(=S)NCc2cccs2)c(OC)c1` stands 0.939%.
In the case of `CCc1ccccc1NC(=O)Cc1ccc(NC(=O)N2CCCCc3ccccc32)cc1`, the “activity change, negative = inhibition” value is 7.27%.
Turning to `Oc1cccc(/C=N/Nc2ccc(Cl)nn2)c1O`, the Potency is 39.8 µM (active).
`CCc1nnc(NC(=O)Cc2cccs2)s1`: the “activity change, negative = inhibition” value is -16.2%.
Same read-out and setting: under `Cc1ccccc1CCNC(=O)C1CCN(c2nc3ccccc3nc2C(F)(F)F)CC1` stands -0.653%.
